Compound activity from PubChem.
Anthrax LF prot: blocks Bacillus anthracis lethal factor protease | P15917 | multiplex microsphere protease cleavage assay, LF | inhibition, % at 10 µM | 0.12% of 360,000 active | AID 588501
BoNT-F LC inh: inhibitors of Botulinum neurotoxin F light chain protease. inhibition, % at 10 µM. Multiplex microsphere protease cleavage assay, flow cytometry. 0.22% of 360,000 active; in the data active means inhibition above about 35%, passing the limit was not always enough; inconclusive means no clear call, values can overlap the other calls
BoNT A protease: BoNT A light chain protease inhibition | multiplex microsphere protease substrate cleavage, flow cytometry | inhibition, % at 10 µM | 0.17% of 360,000 active | AID 588499
Autofluor counter: flagged as autofluorescent in microsphere protease counterscreen | compound autofluorescence counterscreen, microsphere flow cytometry; stronger effect = higher value | fluorescence intensity (concentration not given with the values) | 3.1% of 360,000 active | AID 624483; in the data active means fluorescence intensity above about 16000; inconclusive means no clear call, values can overlap the other calls
TcdB inh: TcdB glycohydrolase inhibition | P18177 | TcdB glycohydrolase enzymatic assay, plate reader | inhibition, % at 9.99 µM | 0.24% of 350,000 active | AID 652162; in the data active means inhibition above about 10%
Each line names hits and unclear results; the compound was inactive in the other large screens. This excerpt belongs to a sample that is enriched for hits. Unless noted, no stated cut-off is given here; in the data, active means inhibition above about 30%; inconclusive means no clear call, values can overlap the other calls; inactive means below that.

Cc1nn2c(N3CCN(C4CCCC4)CC3)cc(C(C)(C)C)nc2c1-c1ccccc1	BoNT A protease inconclusive, Autofluor counter 23963 (no result: TcdB inh)
C[C@@H]1CN([C@H](C)CO)S(=O)(=O)c2ccc(C#CC3CC3)cc2O[C@H]1CN(C)C(=O)CC1CC1	none (no result: Anthrax LF prot, BoNT-F LC inh, BoNT A protease, Autofluor counter)
CC1=CC(C)(C)N(C(=O)CSc2nnc(C)s2)c2ccc(C)cc21	none
Clc1ccc(Nc2nc3ccccc3n3nnnc23)cc1	Autofluor counter 20275 (no result: TcdB inh)
Cc1c(NC(C)c2ccccc2O)c(=O)n(-c2ccccc2)n1C (stereo unspecified)	Autofluor counter 24008
Cc1ccc(NCCC(=O)c2cccc([N+](=O)[O-])c2)cc1	none (no result: TcdB inh)
O=C(Cn1nc(-c2ccccc2)ccc1=O)NCC1CCCO1 (stereo unspecified)	Autofluor counter 23626 (no result: TcdB inh)
O=C(NC1CCC1)[C@@H]1[C@@H](CO)[C@@H]2Cn3c(ccc(C4=CCCC4)c3=O)[C@H]1N2C(=O)c1ccccc1	none (no result: Anthrax LF prot, BoNT-F LC inh, BoNT A protease, Autofluor counter)
NC(=O)CSc1nnc(-c2cnccn2)n1-c1ccccc1	none (no result: TcdB inh)
C[C@@H]1CN([C@@H](C)CO)C(=O)c2cc(NC(=O)NC3CCCCC3)ccc2O[C@H]1CN(C)S(=O)(=O)c1cccs1	none (no result: Anthrax LF prot, BoNT-F LC inh, BoNT A protease, Autofluor counter)
CC(=O)Cn1c2ccccc2n2nc(CCC(=O)O)c(=O)nc12	none
CCOC(=O)N1CCC(Nc2c(-c3ccccc3)c(=O)c2=O)CC1	Autofluor counter 20189 (no result: TcdB inh)
CO[C@@H]1CN(C)C(=O)c2cc(NC(=O)C3CCC3)ccc2OC[C@@H](C)N(C(=O)Nc2ccc(C(F)(F)F)cc2)C[C@H]1C	none (no result: Anthrax LF prot, BoNT-F LC inh, BoNT A protease, Autofluor counter)
CC1(C)CC(=O)C2=C(C1)N(Cc1ccccc1)C(=O)C2(NC(=O)C(C)(C)C)C(F)(F)F (stereo unspecified)	Autofluor counter 24235 (no result: TcdB inh)
Cc1ccc(S(=O)(=O)Nc2ccc3c(c2)CC(=O)N([C@@H](C)CO)C[C@@H](C)[C@H](CN(C)S(=O)(=O)c2cn(C)cn2)O3)cc1	none (no result: Anthrax LF prot, BoNT-F LC inh, BoNT A protease, Autofluor counter)
CCN(CC)c1ccc(/C=C/C(=O)c2ccc(Br)cc2)cc1	Anthrax LF prot 42, BoNT-F LC inh 81, BoNT A protease 62, Autofluor counter 30707 (no result: TcdB inh)
O=C(Nc1ccccc1)C(Cc1cccs1)c1nn[nH]n1 (stereo unspecified)	none (no result: TcdB inh)
CCOC(=O)NC1(C(F)(F)F)C(=O)N(Cc2ccccn2)C2=C1C(=O)CC(C)(C)C2 (stereo unspecified)	Autofluor counter 16536 (no result: TcdB inh)
CCS(=O)(=O)N1CCCCN2[C@@H](CO)[C@H](c3ccc(C#Cc4ccccc4OC)cc3)[C@@H]2C1	none (no result: Anthrax LF prot, BoNT-F LC inh, BoNT A protease, Autofluor counter)
COc1ccc(/C=C(/NC(=O)c2ccccc2)C(=O)NCCCn2ccnc2)cc1OC	none
CN(C(=S)NC(=O)c1ccccc1Br)C1CCCCC1	Autofluor counter 16560
N#Cc1ccc2ccn(CC(=O)NC3CCCCCC3)c2c1	Autofluor counter 21036 (no result: TcdB inh)
CCC(=O)N1CC(=O)N2[C@H](C1)[C@H](c1ccc(C#Cc3cccc(OC)c3)cc1)[C@@H]2CO	none (no result: Anthrax LF prot, BoNT-F LC inh, BoNT A protease, Autofluor counter)
CC(=O)NCCn1c(SCC(=O)NCCC2=CCCCC2)nc2ccccc2c1=O	Autofluor counter 24653 (no result: TcdB inh)
CO[C@H]1CN(C)C(=O)c2ccc(NS(C)(=O)=O)cc2OC[C@@H](C)N(C(=O)C2CCC2)C[C@H]1C	none (no result: Anthrax LF prot, BoNT-F LC inh, BoNT A protease, Autofluor counter)
O=C(CCSCCc1ccccn1)Nc1ccc(Br)cn1	Autofluor counter 23488
CC1(C)CC(=O)c2c(nn(-c3ccccc3)c2-c2ccncc2)C1	BoNT A protease inconclusive, Autofluor counter 22472 (no result: TcdB inh)
COc1ccc(CN(C)C[C@@H]2OCCCC[C@@H](C)Oc3ccc(NC(=O)c4ccccc4)cc3C(=O)N([C@@H](C)CO)C[C@H]2C)cc1	none (no result: Anthrax LF prot, BoNT-F LC inh, BoNT A protease, Autofluor counter)
CCOC(=O)C(NC(=O)CC(C)C)(Nc1cc(C)on1)C(F)(F)F (stereo unspecified)	Autofluor counter 22923 (no result: TcdB inh)
O=C(NCc1ccco1)C1OCCc2ccccc21 (stereo unspecified)	none (no result: TcdB inh)
Cc1sc(-c2ccccn2)nc1OC(=O)c1ccc(Cl)c(Cl)c1	Autofluor counter 23143 (no result: TcdB inh)
O=C(C[C@H]1CC[C@@H](NC(=O)Nc2ccc(C(F)(F)F)cc2)[C@@H](CO)O1)NCc1ccccn1	none (no result: Anthrax LF prot, BoNT-F LC inh, BoNT A protease, Autofluor counter)
COc1ccc(C(=O)Cn2c3ccccc3n3nc(CCC(=O)O)c(=O)nc23)cc1OC	Autofluor counter 20229 (no result: TcdB inh)
Cc1nc(NC(=O)c2cc(-n3cnnc3)ccc2Cl)ccc1Br	Autofluor counter 21255 (no result: TcdB inh)
CC(=O)Nc1ccc(OCC(O)CNC2CCCC2)cc1 (stereo unspecified)	BoNT A protease inconclusive, Autofluor counter 23804 (no result: TcdB inh)
COc1ccc(S(=O)(=O)N(C)C[C@H]2OCCCC[C@H](C)Oc3ccc(NC(=O)NC(C)C)cc3C(=O)N([C@H](C)CO)C[C@@H]2C)cc1	none (no result: Anthrax LF prot, BoNT-F LC inh, BoNT A protease, Autofluor counter)
O=C(NC1CCC1)[C@H]1[C@H](CO)[C@H]2Cn3c(ccc(-c4ccccc4)c3=O)[C@H]2N1Cc1ccccn1	none (no result: Anthrax LF prot, BoNT-F LC inh, BoNT A protease, Autofluor counter)
O=C(CN1C(=O)NC2(CCCCCC2)C1=O)c1ccc(F)cc1	Anthrax LF prot inconclusive, BoNT-F LC inh inconclusive, BoNT A protease inconclusive, Autofluor counter inconclusive
CCOC(=O)COc1ccc(C(=O)NC2CCCCC2)cc1	BoNT A protease inconclusive, Autofluor counter 20056
